MITF primary: MITF inhibitors, primary screen, biochemical, AlphaScreen, human | Microphthalmia-associated transcription factor (Homo sapiens), O75030 | AlphaScreen MITF homodimerization, bead proximity signal | inhibition, % at 2.6 µM | 650,000 compounds, 0.91% hits; in the data active = inhibition above about 50%;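 also: 0% = vehicle wells with protein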
FBW7 activator: FBW7 E3 ligase activators, primary screen, biochemical, AlphaScreen, human; F-box/WD repeat-containing protein 7 (Homo sapiens), Q969H0; AlphaScreen FBW7–phospho-cyclin E peptide binding, activator screen; normalized activity (activation), % at 26.1 µM; 650,000 compounds, 0.13% hits; AID 1259310, 2017; in the data active = normalized activity above about 1.9%;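 also: purified mutant Fbw7 with reduced substrate affinity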
TEAD-YAP block: TEAD-YAP interaction inhibition, primary screen, TEAD-YAP interaction inhibitor project, luminescence, HEK-TIYL cells; TEAD-Gal4/YAP UAS-luciferase luminescence; inhibition, % at 9.12 µM; 640,000 compounds, 1.4% hits; AID 1259422, 2018; in the data active = inhibition above about 32%;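 also: 0% = median of test compound wells and 100% = reference inhibitor wells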
GPR151 ag: activators of human GPR151, primary screen, cell-based, PathHunter beta-arrestin, luminescence | activation, % at 11.2 µM | PathHunter beta-arrestin GPR151 cells | 650,000 compounds, 1% hits; in the data active = activation above about 4.9%;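 also: 0% = median of compound wells and 100% = cells with positive control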
Target sequence (Q8TDV0 whole entry, looked up): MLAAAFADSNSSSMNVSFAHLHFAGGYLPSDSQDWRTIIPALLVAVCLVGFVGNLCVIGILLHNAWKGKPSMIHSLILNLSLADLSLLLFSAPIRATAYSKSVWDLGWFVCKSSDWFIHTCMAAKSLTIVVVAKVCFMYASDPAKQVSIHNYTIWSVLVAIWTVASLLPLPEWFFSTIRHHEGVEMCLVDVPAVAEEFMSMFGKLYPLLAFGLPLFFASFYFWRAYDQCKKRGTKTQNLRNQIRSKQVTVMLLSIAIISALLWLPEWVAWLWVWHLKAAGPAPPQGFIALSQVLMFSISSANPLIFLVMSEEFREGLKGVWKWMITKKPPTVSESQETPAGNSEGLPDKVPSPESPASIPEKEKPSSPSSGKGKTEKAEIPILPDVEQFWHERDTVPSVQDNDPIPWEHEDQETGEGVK
GPR151 conf act: GPR151 activators, triplicate retest, confirmation, cell-based, PathHunter beta-arrestin, luminescence; shares compounds with GPR151 ag; GPR151 PathHunter beta-arrestin cells, 90 min; % of EA-reagent control over plate median; activation, % at 11.2 µM; 6,700 tested, under 10 active; AID 1508609, 2020;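 active = mean percent activation across replicates above the confirmation screen cutoff of 4.91%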
GPR119 counter: GPR119 activators in beta-arrestin cells, counter-screen for GPR151 activator project, cell-based, PathHunter beta-arrestin, luminescence, triplicate; shares compounds with GPR151 ag; 90 min; 0 = compound-well median, 100 = enzyme-acceptor control; activation, % at 11.2 µM; 6,700 compounds, 0.3% hits; AID 1508611, 2020;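 active = mean percent activation in the counterscreen above 29.09%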;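 also: counterscreen on off-target GPR119 to flag nonselective hits from the GPR151 activator screen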
Starred values were filed as active, the others as inactive; . = no result shown; ! = not active in a repeat. Most compounds without a hit are left out; they make up all but 3.4% or so of the library.

SMILES	MITF primary	FBW7 activator	TEAD-YAP block	GPR151 ag	GPR151 conf act	GPR119 counter
COc1ccc(CCNc2cc(C)nc(Nc3ccc(-n4ccnc4)cc3)n2)cc1	20	0	77*	5.3*	3	54*
c1nc(NCc2ccc(CN3CCOCC3)cc2)c2c3c(sc2n1)CCC3	-1	0	33*	6.3*	1	-6
c1nc(N2CCCCC2)c2sc3nc(N4CCOCC4)c4c(c3c2n1)CCCC4	5	0	-7	6.2*	-1	-6
CCCCC(C)NC(=O)C1CC(=O)N(c2ccc(OCC)cc2)C1 (centres undefined)	-10	0	7	5.5*	0	13
COc1ccc(CCN(C)C2CCCN(Cc3ccncc3)C2)cc1OC (centres undefined)	-14	0	3	9.1*	0	4
CCN(CC)S(=O)(=O)c1ccc2c(c1)c(=O)c(C(=O)N(C)CC(OC)OC)cn2C	11	0	6	0	.	.
COCCC(=O)Nc1ccc2c(c1)CN(S(=O)(=O)N1CCCC1)CC2	3	0	1	7.5*	0	0
COc1ccc(CCNC(=O)CC(C(=O)N2CCc3ccccc32)n2ccnc2)cc1OC (centres undefined)	7	1	-7	0	.	.
O=C(COc1ccc(Cl)cc1)Nc1ccccn1	-20	0	49*	9.2*	1	-51
CCN(Cc1nc2cc(OC)c(OC)cc2c(=O)[nH]1)S(=O)(=O)c1ccc(OC)cc1	-11	0	5	1	.	.
Cc1ccc(S(=O)(=O)N(CC(=O)Nc2cccc(Cl)c2Cl)c2cccc(Cl)c2)cc1	8	0	8	1	.	.
Clc1ccc(-n2ncc3c(NC(c4ccccc4)c4ccccc4)ncnc32)cc1	1	0	-3	2	.	.
CCOc1ccccc1CN1CCN(S(=O)(=O)c2ccccc2[N+](=O)[O-])CC1	37	0	-9	5.7*	0	11
CC1=C(C#N)c2nc(N)c(C#N)c(C)c2/C1=C\c1cccs1	-2	0	-7	5.4*	1	-1
NC(=O)c1ccc(-c2nc(Nc3ccc(Oc4ccccc4)cc3)c3ncn(-c4ccsc4)c3n2)cc1	15	0	5	0	.	.
COc1ccc(/C=N\Nc2nnc3c(n2)[nH]c2c(C)cccc23)cc1OC	13	1	-12	9.7*	0	8
Nc1ccc(Oc2ccc3ccccc3c2Cl)c(Cl)c1	10	1	-9	2	.	.
COc1ccc(C(=O)N2c3ccccc3CC2C)cc1OC (centres undefined)	-1	0	0	6.4*	0	0
NC(=O)c1c(/N=c2\oc3ccccc3cc2C(=O)Nc2cccc(C(F)(F)F)c2)sc2c1CCCC2	-19	0	-8	1	.	.
Nc1nonc1C(=O)NCCNCc1ccccc1Cl	6	0	-7	-1	.	.
CN(C)C(=O)c1cccc(-c2cnc(NCc3ccc(Cl)c(Cl)c3)c3nccn23)c1	-4	0	-27	0	.	.
O=C(Nn1c(=S)[nH]c2ccsc2c1=O)c1ccccc1	6	0	-22	5.0*	1	13
FC(F)(F)c1cccc(CNc2cc(Nc3nccc4ccccc34)ncn2)c1	15	0	-2	6.7*	0	-4
CC(C)C1C2CCC(C2)C1N (centres undefined)	10	0	0	5.3*!	-1	-11
O=C1c2c(O)cc(O)cc2OC(c2ccc(O)c(O)c2)C1O (centres undefined)	14	0	-1	2	.	.
SMILES	MITF primary	FBW7 activator	TEAD-YAP block	GPR151 ag	GPR151 conf act	GPR119 counter
CCCc1ccc(S(=O)(=O)Nc2ccc3c(c2)CC(=O)N3C)cc1	2	0	8	4.9*	0	-17
Nc1cc2c(cc1C(=O)c1cccc(Br)c1)OCCO2	-2	0	5	5.4*	0	3
COc1ccc(C2CC(c3ccc(OC(F)F)cc3)n3ncnc3N2)cc1 (centres undefined)	-22	0	-1	7.4*	1	4
Cc1cnc2c(c1C)c(=O)n(C)c(=O)n2C	5	0	6	0	.	.
Cc1ccc2[nH]c3c(c2c1)CCCC3NCc1ccc(F)cc1 (centres undefined)	13	0	49*	14*	0	-2
Cc1nc(N2CCCCC2)c2c(C)c(C(=O)N3CCN(c4ccccn4)CC3)sc2n1	4	0	12	0	.	.
Cc1ccc2cc(C#N)c(N3CCCN(C(=O)c4ccco4)CC3)nc2c1C	4	0	4	-1	.	.
CC(=O)c1c(C)[nH]c(C(=O)Nc2nc3c(C)cc(C)cc3s2)c1C	1	0	-7	5.9*	0	9
CC1CC(C)CN(S(=O)(=O)c2ccc(C(=O)Nc3ccccc3)cc2)C1 (centres undefined)	9	0	-15	-1	.	.
C/C(CC(=O)Nc1ccc(I)cc1)=N\NC(=O)c1cccc(O)c1	-2	0	12	0	.	.
O=C(c1cc2ccccc2oc1=O)N1CCN(c2ccccc2)CC1	9	0	-26	6.3*	0	5
CCOc1ccc(C2NC(=S)NC3=C2C(=O)CCC3)cc1 (centres undefined)	12	1	2	5.8*	0	1
COc1ccccc1C(=O)NCC1CCCO1 (centres undefined)	4	0	-12	4	.	.
Nc1nc2ccc(Oc3ccccc3)cc2s1	3	0	1	8.9*	0	-3
O=C(Nc1cc([N+](=O)[O-])ccc1F)c1cccc(Br)c1	-3	0	18	1	.	.
O=C(O)c1ccccc1Nc1nc(N2CCOCC2)nc(N2CCOCC2)n1	-3	0	-41	9.0*	-1	-13
Cc1c(Cl)cccc1NC(=O)C(=O)NCC(O)c1ccccc1 (centres undefined)	-2	0	-6	7.3*	0	10
Cc1ccc2c(c1)N(CC(=O)Nc1ccc3c(c1)OCCO3)C(=O)CO2	11	0	14	-1	.	.
CN(C)c1ccc2c(c1)C(=O)c1ccccc1C2=O	12	0	-70	-2	.	.
CC1C/C(=N\Nc2ccc([N+](=O)[O-])cc2)CC(C)(C)C1 (centres undefined)	7	0	1	-1	.	.
O=C1/C(=C\c2ccc(-c3cccc(Cl)c3Cl)o2)CCC/C1=C/c1ccc(-c2cccc(Cl)c2Cl)o1	1	0	-2	0	.	.
c1ccc2cc(CN3CCc4nc5ccncc5cc4C3)ccc2c1	5	0	-2	-1	.	.

High-throughput results (PubChem BioAssay)
